Results on seven compounds are retold here after the supplement of paper PMC7411054.

What all share (details): treatment time: 24 h
Assay [1] relates to A549-ACTB-RAB5A. Description: lowest phenotypically active concentration; higher = less potent. In a few lines: (§1)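 Fifteen reporter lines derived from A549, HepG2 and WPMY1 cells by gene editing, carrying BFP for segmentation plus GFP and RFP/FusionRed markers, were exposed to 0.3, 1, 3 or 9 µM for 24 h in four wells each and imaged live. Live-cell features from each well were normalised to solvent control wells. A well set counted as deviating when ≥3 of 4 wells lay beyond the 95th percentile of control Euclidean distances, and as reproducible when the median replicate Pearson correlation exceeded the 95th percentile of non-replicates. Phenotypic activity was assigned only when both criteria were met.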

Assay [2] concerns A549-CANX-COX4. The assay is described as above. An outline of the steps:
as §1

Assay [3] concerns A549-GM130-SQSTM1. Described as above. An outline of the steps:
as §1

The subject of assay [4] is A549-TP53BP1-CLTA. The assay is described as above. In a few lines: as §1
Assay [5] concerns A549-TUBA1B-RELA. The assay is described as above. An outline of the steps:
as §1

Assay [6] concerns A549-ACTB-RAB5A. The assay is described as follows: phenotypically active (imaging signature differs from DMSO and reproducible) at any of 0.3-9 uM (binary (1 = active, 0 = inactive)); higher = active. In a few lines:
as §1

The test system of assay [7] is A549-CANX-COX4. The assay is described as above. In a few lines:
as §1

For assay [8], the system named is A549-GM130-SQSTM1. Described as above. In a few lines:
as §1

For assay [9], the system named is A549-TP53BP1-CLTA. The assay is described as above. In a few lines:
as §1

Assay [10] concerns A549-TUBA1B-RELA. The assay is described as above. In a few lines: as §1
The next assay has as its system HepG2-ACTB-RAB5A. Described as above. In a few lines:
as §1

A further assay relates to HepG2-CANX-COX4. The description is as above. In a few lines: as §1
Another assay has as its system HepG2-GM130-SQSTM1. The assay is described as above. In a few lines:
as §1

The test system of a further assay is HepG2-TP53BP1-CLTA. The description is as above. In a few lines: as §1
The subject of a further assay is HepG2-TUBA1B-RELA. The description is as above. In a few lines:
as §1

The next assay deals with WPMY1-ACTB-RAB5A. Described as above. In a few lines: as §1
For the next assay, the system named is WPMY1-CANX-COX4. The description is as above. In a few lines:
as §1

In another assay the test system is WPMY1-GM130-SQSTM1. Described as above. An outline of the steps: as §1
The subject of a further assay is WPMY1-TP53BP1-CLTA. Described as above. In a few lines:
as §1

The subject of a further assay is WPMY1-TUBA1B-RELA. Described as above. An outline of the steps: as §1

Structures can show the parent of a compound that is named as a salt.

For `O=C(Nc1cccc(Cl)c1)Nc1ncc(CCNc2ncnc3ccsc23)s1` [SNS 314 mesylate], the “lowest phenotypically active concentration” value in the assay on A549-ACTB-RAB5A [1], in the assay with A549-CANX-COX4 [2], in the assay on A549-GM130-SQSTM1 [3], in the assay with A549-TP53BP1-CLTA [4] and with A549-TUBA1B-RELA [5] was at most 0.3 µM throughout. Moreover, the phenotypically active with A549-ACTB-RAB5A [6], in the assay with A549-CANX-COX4 [7], with A549-GM130-SQSTM1 [8], with A549-TP53BP1-CLTA [9], with A549-TUBA1B-RELA [10] and with HepG2-ACTB-RAB5A was 1 (active) each time. Also, the phenotypically active in the assay on HepG2-CANX-COX4, with HepG2-GM130-SQSTM1, with HepG2-TP53BP1-CLTA, with HepG2-TUBA1B-RELA, with WPMY1-ACTB-RAB5A and in the assay with WPMY1-CANX-COX4 was 1 (active) in each case. The phenotypically active in the assay with WPMY1-GM130-SQSTM1, in the assay with WPMY1-TP53BP1-CLTA and in the assay on WPMY1-TUBA1B-RELA was 1 (active) throughout.
Regarding `CCCCCCCCCCCCCCCC[n+]1ccn(Cc2ccccc2)c1C`, the “lowest phenotypically active concentration” value in the assay on A549-ACTB-RAB5A [1] was 1 µM; in the assay with A549-CANX-COX4 [2] it was at most 0.3 µM; with A549-GM130-SQSTM1 [3] it was at most 0.3 µM; with A549-TP53BP1-CLTA [4] it was 1 µM; with A549-TUBA1B-RELA [5] it was 1 µM. Moreover, the phenotypically active in the assay with A549-ACTB-RAB5A [6], with A549-CANX-COX4 [7], in the assay with A549-GM130-SQSTM1 [8], in the assay with A549-TP53BP1-CLTA [9], in the assay with A549-TUBA1B-RELA [10] and in the assay on HepG2-ACTB-RAB5A was 1 (active) throughout. In addition, the phenotypically active in the assay with HepG2-CANX-COX4, with HepG2-GM130-SQSTM1, in the assay on HepG2-TP53BP1-CLTA, with HepG2-TUBA1B-RELA, with WPMY1-ACTB-RAB5A and in the assay with WPMY1-CANX-COX4 was 1 (active) each time. In addition, the phenotypically active in the assay on WPMY1-GM130-SQSTM1, in the assay on WPMY1-TP53BP1-CLTA and with WPMY1-TUBA1B-RELA was 1 (active) throughout.
In the case of `COc1ccccc1S(=O)(=O)Nc1ccc2c(c1)CN(C)C(=O)N2`, the “lowest phenotypically active concentration” value was found to be 1 µM in the assay on A549-ACTB-RAB5A [1]; 3 µM with A549-CANX-COX4 [2]; 3 µM in the assay with A549-GM130-SQSTM1 [3]; 3 µM in the assay with A549-TP53BP1-CLTA [4]; 3 µM in the assay on A549-TUBA1B-RELA [5]. Further, the phenotypically active in the assay on A549-ACTB-RAB5A [6], in the assay on A549-CANX-COX4 [7], in the assay on A549-GM130-SQSTM1 [8], in the assay with A549-TP53BP1-CLTA [9], in the assay on A549-TUBA1B-RELA [10] and in the assay with HepG2-ACTB-RAB5A was 1 (active) throughout. Moreover, the phenotypically active in the assay on HepG2-CANX-COX4, in the assay on HepG2-GM130-SQSTM1, in the assay with HepG2-TP53BP1-CLTA, with HepG2-TUBA1B-RELA, in the assay on WPMY1-ACTB-RAB5A and with WPMY1-CANX-COX4 was 1 (active) throughout. In addition, the phenotypically active in the assay with WPMY1-GM130-SQSTM1, in the assay on WPMY1-TP53BP1-CLTA and with WPMY1-TUBA1B-RELA was 1 (active) each time.
In the case of `CCC1(O)CC2CN(CCc3c([nH]c4ccccc34)C(C(=O)OC)(c3cc4c(cc3OC)N(C)C3C(O)(C(=O)OC)C(OC(C)=O)C5(CC)C=CCN6CCC43C65)C2)C1` (stereo not given) [Vinblastine sulfate], the “lowest phenotypically active concentration” value in the assay with A549-ACTB-RAB5A [1], in the assay on A549-CANX-COX4 [2], in the assay with A549-GM130-SQSTM1 [3], with A549-TP53BP1-CLTA [4] and in the assay with A549-TUBA1B-RELA [5] was at most 0.3 µM throughout. Besides, the phenotypically active with A549-ACTB-RAB5A [6], with A549-CANX-COX4 [7], in the assay with A549-GM130-SQSTM1 [8], in the assay on A549-TP53BP1-CLTA [9], in the assay on A549-TUBA1B-RELA [10] and in the assay with HepG2-ACTB-RAB5A was 1 (active) throughout. The phenotypically active in the assay with HepG2-CANX-COX4, in the assay with HepG2-GM130-SQSTM1, in the assay with HepG2-TP53BP1-CLTA, with HepG2-TUBA1B-RELA, in the assay on WPMY1-ACTB-RAB5A and with WPMY1-CANX-COX4 was 1 (active) each time. The phenotypically active with WPMY1-GM130-SQSTM1, in the assay on WPMY1-TP53BP1-CLTA and in the assay on WPMY1-TUBA1B-RELA was 1 (active) throughout.
`O=C(NC(NC(=S)Nc1ccc(F)c([N+](=O)[O-])c1)C(Cl)(Cl)Cl)C(c1ccccc1)c1ccccc1` (stereo not given): the “lowest phenotypically active concentration” value with A549-ACTB-RAB5A [1] was 3 µM; with A549-CANX-COX4 [2], 9 µM; in the assay with A549-GM130-SQSTM1 [3], 3 µM; with A549-TP53BP1-CLTA [4], 9 µM; in the assay on A549-TUBA1B-RELA [5], 9 µM. The phenotypically active in the assay on A549-ACTB-RAB5A [6], with A549-CANX-COX4 [7], in the assay with A549-GM130-SQSTM1 [8], in the assay with A549-TP53BP1-CLTA [9], in the assay on A549-TUBA1B-RELA [10] and in the assay with HepG2-ACTB-RAB5A was 1 (active) each time. Moreover, the phenotypically active in the assay on HepG2-CANX-COX4, in the assay on HepG2-GM130-SQSTM1, in the assay with HepG2-TP53BP1-CLTA, in the assay on HepG2-TUBA1B-RELA, with WPMY1-ACTB-RAB5A and with WPMY1-CANX-COX4 was 1 (active) in each case. The phenotypically active with WPMY1-GM130-SQSTM1, in the assay on WPMY1-TP53BP1-CLTA and with WPMY1-TUBA1B-RELA was 1 (active) in each case.
For `NC1(C(=O)N[C@@H](CCO)c2ccc(Cl)cc2)CCN(c2ncnc3[nH]ccc23)CC1`, the “lowest phenotypically active concentration” value in the assay with A549-ACTB-RAB5A [1] was at most 0.3 µM; in the assay on A549-CANX-COX4 [2], 1 µM; in the assay with A549-GM130-SQSTM1 [3], 1 µM; with A549-TP53BP1-CLTA [4] it was 1 µM; in the assay with A549-TUBA1B-RELA [5], 3 µM. Further, the phenotypically active in the assay with A549-ACTB-RAB5A [6], in the assay on A549-CANX-COX4 [7], with A549-GM130-SQSTM1 [8], with A549-TP53BP1-CLTA [9], in the assay with A549-TUBA1B-RELA [10] and in the assay with HepG2-ACTB-RAB5A was 1 (active) throughout. The phenotypically active with HepG2-CANX-COX4, with HepG2-GM130-SQSTM1, in the assay with HepG2-TP53BP1-CLTA, in the assay on HepG2-TUBA1B-RELA, in the assay with WPMY1-ACTB-RAB5A and in the assay with WPMY1-CANX-COX4 was 1 (active) throughout. The phenotypically active with WPMY1-GM130-SQSTM1, in the assay with WPMY1-TP53BP1-CLTA and in the assay on WPMY1-TUBA1B-RELA was 1 (active) throughout.
For `CCNC(=O)c1noc(-c2cc(C(C)C)c(O)cc2O)c1-c1ccc(CN2CCOCC2)cc1`, the “lowest phenotypically active concentration” value in the assay with A549-ACTB-RAB5A [1], in the assay on A549-CANX-COX4 [2], with A549-GM130-SQSTM1 [3], in the assay on A549-TP53BP1-CLTA [4] and in the assay on A549-TUBA1B-RELA [5] was at most 0.3 µM each time. Further, the phenotypically active with A549-ACTB-RAB5A [6], with A549-CANX-COX4 [7], in the assay with A549-GM130-SQSTM1 [8], with A549-TP53BP1-CLTA [9], with A549-TUBA1B-RELA [10] and with HepG2-ACTB-RAB5A was 1 (active) in each case. Further, the phenotypically active in the assay with HepG2-CANX-COX4, in the assay with HepG2-GM130-SQSTM1, in the assay with HepG2-TP53BP1-CLTA, in the assay on HepG2-TUBA1B-RELA, in the assay on WPMY1-ACTB-RAB5A and in the assay with WPMY1-CANX-COX4 was 1 (active) throughout. Moreover, the phenotypically active in the assay on WPMY1-GM130-SQSTM1, in the assay with WPMY1-TP53BP1-CLTA and in the assay with WPMY1-TUBA1B-RELA was 1 (active) in each case.
